In PubChem BioAssay (NCI) one finds growth data, which are given here for 39 compounds.

The panel holds about 83,000 compounds, 20% with a hit somewhere; the sample as a whole holds those more often.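 Assay: single dose, 48 h. Readout: percent growth (0 = no net growth; negative = cell death). Active: <10.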 Values without a mark were called inactive. Active and inactive are the calls of the source.

The experiment concerns NCI-H522 lung. In words: NCI-60 one-dose screen, 48 h (100 = growth as untreated, 0 = no growth, -100 = all killed). To be noted: 10 µM unless noted.
Regarding `Clc1nnc2c3ccccc3ccn12`, the growth was 103%.

For the compound `COc1ccc(-c2nn(C(=O)NCCN(C)C)cc2-c2ccncc2)cc1Cl`, the growth was 28.2%.

On to `CCN1C(=O)N(CC)C2C1NN=c1s/c(=C\c3ccco3)c(=O)n12` (centres undefined), for which the growth is -9.98% (active).

As to `CC(C)N(C(=S)SSC(=S)N(C(C)C)C(C)C)C(C)C`, the growth is 75.7%.

On to `CC(C)=CC[C@@H]1CC2(CC=C(C)C)C(=O)C(OC3(C(=O)c4ccccc4)C(=O)C4(CC=C(C)C)C[C@@H](CC=C(C)C)C(C)(C)C(CC=C(C)C)(C4=O)C3=O)(C(=O)c3ccccc3)C(=O)C(CC=C(C)C)(C2=O)C1(C)C` (some centres undefined), for which the growth was -28.8% (active).

As to `CCCCCCCCCCCCCCCC1=NCCN1`, the growth is 74%.

For `COc1cc([N+](=O)[O-])cc(OC)c1OC`, the growth is 83.8%.

As for `NNC(=O)CSc1nc2scc(-c3ccccc3)c2c(=O)n1-c1ccccc1`, the growth was 91.4%.

Turning to `C=CCN(CC#N)CC=C`, the growth is 97.7%.

Take `CCOC(=O)Cn1c(-c2nonc2NC(=O)c2ccccc2F)nc2ccccc21`: the growth is 47.6%.

With `CCCCCCCOc1cccc(/C=C2\N=C3SCCCN3C2=O)c1`, the growth is 62.3%.

As to `Cc1c2c(cc3c1[nH]c1ccccc13)C=NCC2`, the growth was 75.1%.

With `COc1cc(OC)c(Cl)cc1N`, the growth was 94.8%.

As to `CS(=O)(=O)c1ccc(C(=O)Nc2ccc(Cl)c(-c3ccccn3)c2)c(Cl)c1`, the growth is 2.48% (active).

On to `Cc1cc([N+](=O)[O-])c(C)cc1N`, for which the growth is 77.5%.

With `COc1cnc2c(c1)C(=O)c1c-2n(CCCN2CCNCC2)c(=O)c2cc(Cl)ccc12`, the growth is 17.4%.

Regarding `COc1cc(/C=C2\CN(C(=O)OC(C)(C)C)C/C(=C\c3ccc(O)c(OC)c3)C2=O)ccc1O`, the growth was 64.5%.

Consider `CCN1C(=O)C(C)C=C(C)C=C1C` (centres undefined), for which the growth was 84.5%.

For `COCc1nc(NS(=O)(=O)c2ccc(N)cc2)nc(C)c1Br`, the growth was 76.7%.

Consider `O=c1c2cc(Br)cc(Br)c2nc(-c2ccc(Cl)cc2)n1/N=C\c1ccccc1F`, for which the growth was 51.3%.

Turning to `CCCCCCCCCCCCCC1=NC(C)(C)CN1C(C)C`, the growth was -61.7% (active).

For `CCC(=O)OCc1ccc(OC)cc1`, the growth was 106%.

In the case of `Fc1ccc(-c2cnc3nonc3n2)c(F)c1`, the growth is 84%.

For `O=S(=O)(Nc1ccc2ccccc2c1)N1CCCCC1`, the growth is 2.32% (active).

As to `CCn1c(Cc2ccccc2Nc2c(Cl)cccc2Cl)nnc1SCC(=O)Nc1cccc(OC)c1`, the growth is 42.6%.

Turning to `CCN(CC)CC(=O)Nc1c(C)ccc(N)c1C`, the growth is 74.4%.

As for `C=C1C[C@@]2(C)C(CC[C@]3(C)C2CC=C2C4CC(C)(C)C[C@@H](OC(=O)/C(C)=C\C)[C@]4(C(=O)O)CC[C@]23C)C(C)(C)C1=O` (some centres undefined), the growth was -6.98% (active).

For `C=C1C(=O)O[C@H]2[C@H]1CC/C(COC(=O)NCc1cccc(OC)c1)=C\CC[C@@]1(C)O[C@@H]21`, the growth is -70.3% (active).

Regarding `CCCCOc1nc2ccccc2cc1/C=C/c1cc(/C=C/c2cc3ccccc3nc2OCCCC)n(-c2ccccc2)n1`, the growth is 85.8%.

In the case of `CCCCc1nc(Cl)c(C2CC(c3ccc(S(N)(=O)=O)cc3)=NN2c2cc(Cl)cc(Cl)c2)[nH]1` (centres undefined), the growth was 22.7%.

Turning to `O=C(N/N=C\c1cc(Br)ccc1O)c1ccncc1`, the growth was -27.2% (active).

Consider `CC(C)C/C=C/C=C/C(=O)N[C@@H](CC(N)=O)C(=O)N[C@@H]1C(=O)N[C@H](c2ccc(O)cc2)C(=O)N[C@H](CCCN)C(=O)N[C@H]([C@@H](C)O)C(=O)N[C@H](c2ccc(O)cc2)C(=O)N[C@H](c2ccc(O)cc2)C(=O)N[C@H]([C@H](C)O)C(=O)N[C@H](Cc2ccccc2)C(=O)N[C@H](CCCN)C(=O)N[C@H](c2ccc(O[C@H]3O[C@@H](CO)[C@@H](O)[C@@H](O)[C@H]3O[C@@H]3O[C@H](CO)[C@H](O)[C@H](O)[C@@H]3O)cc2)C(=O)N[C@H]([C@H](C)O)C(=O)N[C@H](c2ccc(O)cc2)C(=O)NCC(=O)N[C@H](CC(C)C)C(=O)N[C@H](C)C(=O)N[C@H](c2ccc(O)c(Cl)c2)C(=O)O[C@@H]1C(N)=O`, for which the growth is 78.1%.

For the compound `CN(C)c1ccc(/C=C\c2cccc[n+]2C)cc1`, the growth is 30.5%.

In the case of `COC(=O)CSc1ccc(Cl)cc1`, the growth is 92.2%.

`S=C(S)Oc1cccc2cccnc12`: the growth was 88.9%.

As for `O=C1NN(C(=O)c2ccccc2)C(c2ccc(Cl)c(Cl)c2)=C/C1=C\c1ccccc1[N+](=O)[O-]`, the growth is -11.1% [6.75 µM] (active).

Consider `CCOC(=O)Nc1ccc2nc(Sc3ccc(Cl)cc3)sc2c1`, for which the growth is 28.3%.

For `COc1cc(C2CC(c3cccc(Nc4ccnc5cc(Cl)ccc45)c3)=NN2C=O)cc(OC)c1OC` (centres undefined), the growth is -4.52% (active).

`c1cn2cc(-c3ccc4ncn(C5CCCCC5)c4c3)nc(-c3ccc4c(c3)ncn4C3CCCCC3)c2n1`: the growth was -52.6% (active).
